From PubChem BioAssay
Results filed as inconclusive are left out. Activity calls are given as the source filed them.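 Rule for the calls, unless noted: active = inhibition above the screen-wide mean plus 3 SD, about 51%; inactive = the rest.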

Experiments:
[1] = rapamycin-like changes in RPL19A-GFP expression – cell-based, S. cerevisiae, multiplex flow cytometry, primary screen (AID 1862; in the data active = percent of DMSO control GFP below about 86%;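 note: lower values mimic rapamycin by blocking the RPL19A rise seen in DMSO cells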); details: S. cerevisiae RPL19A-GFP strain, flow cytometry fluorescence, 3 h; at 10 µM; stronger effect = lower value
[2] = TOR pathway GLN3 branch reporter MEP2-GFP changes – S. cerevisiae, multiplex flow cytometry, primary screen (AID 1867;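 active = GFP response, as percent of the DMSO control, above the screen-wide mean plus 3 SD, about 139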;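 note: median GFP channel fluorescence of barcode-gated MEP2-GFP cells measured by flow cytometry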); details: S. cerevisiae MEP2-GFP strain, 3 h, at 10 µM, stronger effect = higher value, 100% means same as DMSO wells
[3] = TOR pathway RTG branch CIT2 reporter changes – S. cerevisiae, GFP fusion, multiplex flow cytometry, primary screen (AID 1870;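 active = percent response above a set limit, the screen-wide mean plus 3 SD, cut at about 130% in these data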;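 note: barcoded CIT2-GFP strain pooled with four other GFP strains with rapamycin as positive control; median GFP fluorescence per well over plate mean of DMSO wells so 100% = DMSO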); details: S. cerevisiae CIT2-GFP expression, 3 h, at 10 µM, stronger effect = higher value
[4] = TOR pathway LAP4-GFP level changes – S. cerevisiae, multiplex flow cytometry, primary screen (AID 1873;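 active = GFP signal, as percent of the solvent control, above the screen mean plus 3 SD, about 149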); details: S. cerevisiae LAP4-GFP expression, 3 h, at 10 µM, stronger effect = higher value
[5] = yeast AGP1-GFP level changes, GLN3 branch – cell-based, multiplex flow cytometry, S. cerevisiae, primary screen (AID 1887;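 active = GFP signal above the screen-wide mean plus 3 SD, that is over about 124.5% of the solvent control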;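 note: AGP1-GFP fusion strain of S. cerevisiae within a five-strain barcoded multiplex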); details: 3 h, at 10 µM, stronger effect = higher value
[6] = reduced mouse 2C T cell binding to pMHC/ICAM-1 vesicles – MLPCN validation set, flow cytometry, LFA-1/ICAM-1 modulator project, pilot screen (AID 2523;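 active = response below a set limit, under 55% cells CD8-positive and vesicle-bound, and CD8 cells' 90th-percentile brightness under 279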;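 for vesicle binding response: mean PE anti-B7-1 fluorescence of CD8+ cells relative to row control; 100% = QL9-loaded vesicles with DMSO vehicle in the same plate row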); details: 2C mouse CD8+ T cells, at 7 µM, stronger effect = lower value; double positive events: measured here: CD8+/vesicle+ event percentage
[7] = molecular target: Integrin beta-1 (Homo sapiens) + Integrin alpha-4 (Homo sapiens) (UniProt P13612+P05556); assay: alpha4beta1 integrin LIBS antibody binding reduction – U937 cells, HUTS-21 mAb, flow cytometry, validation set, VLA-4 allosteric modulator project, pilot screen (AID 2674;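 active = inhibition above 50%, about 3 SD of the validation set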;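 note: antibody binding induced by the VLA-4 ligand LDV present at three times its Kd; 0% = LDV ligand with antibody and no compound and 100% = antibody without LDV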); details: HUTS-21 LIBS mAb binding, at 6.7 µM, stronger effect = higher value, binding induced by LDV ligand
[8] = calorie-restriction mimetic ROS inhibitors, yeast – validation compound set, pilot screen (AID 2706;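 active = superoxide response below 65% of plate, a cut near 3 SD across the whole screen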;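 note: yeast exposed to compound for one week at 30 degrees C before staining; 100% = mean of all compound wells on the same plate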); details: S. cerevisiae aging, superoxide DHE fluorescence; at 10 µM; stronger effect = lower value
[9] = molecular target: Beta-adrenergic receptor kinase 1 (Homo sapiens) (UniProt P25098); assay: GRK2 binders displacing RNA aptamer, biochemical, validation, human GRK2, bead flow cytometry (AID 488806;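 active = aptamer binding inhibition above 30%, about 3 SD of noise from non-fluorescent compounds; inactive = inhibition at or below 30%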); details: bead-bound GRK2, FAM-aptamer displacement, at 10 µM, stronger effect = higher value
[10] = molecular target: Beta-2 adrenergic receptor (Homo sapiens) (UniProt P07550); assay: agonist-induced loss of surface beta2AR – cell-based, FAP fluorogen, flow cytometry, validation set, pilot screen (AID 504459;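 active = percent response above 42, roughly 3 SD of non-fluorescent test compounds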;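 note: agonist-driven loss of surface beta2AR via internalization measured by FAP dye flow cytometry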); details: Am2.2-beta2AR cells, at 10 µM, stronger effect = higher value
[11] = molecular target: AP-2 complex subunit beta (Homo sapiens) (UniProt P63010); assay: beta-arrestin/AP2 interaction blockers – biochemical, validation set, GST-AP2 beads, flow cytometry, pilot screen (AID 504541;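 active = inhibition above 54%, about 3 SD of non-fluorescent compounds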;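 note: AP2 carries R879A mutation and is captured from E. coli lysate; bead-bound FITC arrestin peptide fluorescence measuring arrestin peptide binding to AP2; 0% = DMSO wells and 100% = excess unlabeled arrestin peptide control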); details: FITC arrestin peptide, at 10 µM, stronger effect = higher value, AP2 beta2 appendage fragment, R879A mutant
[12] = cytosolic pH regulators acting via V-ATPase – S. cerevisiae, pHLuorin, HTS validation (AID 504600; in the data active = response above about 15%;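 note: plate controls were DMSO for no effect and reference compound for full effect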); details: V-ATPase proton transport, at 10 µM, stronger effect = higher value
[13] = system: anti-desmoglein-3 scFv antibody binding to human DSG3; assay: blockers of pathogenic pemphigus antibody–desmoglein-3 binding – biochemical, validation compound set, bead-based, flow cytometry, pilot screen (AID 588368;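 active = binding below the plate cutoff, the plate median minus 3 SD, with a reading above zero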;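 note: signal is the median channel fluorescence of bead-bound GFP antibody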); details: Protein G beads, DSG3-Fc, scFv-GFP binding, at 10 µM, stronger effect = lower value
[14] = Nile Red efflux blockade in pump-expressing yeast – validation compound set, multiplex, phenotypic, pilot screen (AID 588506;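 active = efflux inhibition above 0.42, the validation set average plus 4 SD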;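 note: Nile Red retained in cells so higher fluorescence means more efflux inhibition; 0 = negative control wells and 1 = enniatin B 25 µM full block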); details: S. cerevisiae pump-expressing triplex, Nile Red efflux flow cytometry; at 10 µM; stronger effect = higher value; the pumps come from Candida albicans
[15] = molecular target: ATP-binding cassette sub-family B member 6 (Homo sapiens) (UniProt Q9NP58); assay: blockers of ABCB6-driven porphyrin uptake – K562-ABCB6 cells, flow cytometry, validation set, pilot screen (AID 588550); details: K562-ABCB6 porphyrin accumulation, 1 h, at 10 µM, stronger effect = higher value;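 note: 0% = DMSO wells and 100% = benzethonium chloride 70 µM positive control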
[16] = AML differentiation inducers, ER-HoxA9 marrow cells – cell-based, GFP/MAC1 double positive, flow cytometry, validation set, primary screen (AID 588685;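 active = differentiation response of at least 50%, scaled between solvent and reference control, from cells with both markers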;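 note: compound exposure lasts four days before antibody staining and flow analysis; 0% = DMSO wells and 100% = 5 µM fulvestrant positive control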); details: stronger effect = higher value, normalized: vehicle 0, fulvestrant 100

ATP-binding cassette sub-family B member 6 (Homo sapiens), sequence (Q9NP58 whole entry, looked up): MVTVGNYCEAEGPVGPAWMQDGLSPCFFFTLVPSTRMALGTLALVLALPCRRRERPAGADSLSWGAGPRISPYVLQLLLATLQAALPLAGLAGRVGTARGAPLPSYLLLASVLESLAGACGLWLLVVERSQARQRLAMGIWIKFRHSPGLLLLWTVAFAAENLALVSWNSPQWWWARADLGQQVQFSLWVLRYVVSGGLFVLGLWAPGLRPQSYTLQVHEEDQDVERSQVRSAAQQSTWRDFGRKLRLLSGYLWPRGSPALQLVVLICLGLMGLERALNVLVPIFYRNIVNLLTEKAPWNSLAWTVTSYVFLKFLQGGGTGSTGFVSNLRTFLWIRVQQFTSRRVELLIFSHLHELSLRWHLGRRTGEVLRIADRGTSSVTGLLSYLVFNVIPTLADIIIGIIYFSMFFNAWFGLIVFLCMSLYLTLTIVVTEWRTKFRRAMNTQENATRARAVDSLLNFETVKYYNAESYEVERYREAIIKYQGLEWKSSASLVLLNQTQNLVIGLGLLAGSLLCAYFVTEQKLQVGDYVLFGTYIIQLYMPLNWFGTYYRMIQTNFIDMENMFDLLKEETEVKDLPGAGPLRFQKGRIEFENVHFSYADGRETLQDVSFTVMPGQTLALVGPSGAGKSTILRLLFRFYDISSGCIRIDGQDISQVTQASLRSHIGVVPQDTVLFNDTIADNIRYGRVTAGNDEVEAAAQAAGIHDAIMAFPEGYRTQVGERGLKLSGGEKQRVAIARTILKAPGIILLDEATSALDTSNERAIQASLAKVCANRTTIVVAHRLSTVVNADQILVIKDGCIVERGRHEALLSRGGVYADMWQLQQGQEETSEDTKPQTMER
Integrin beta-1 (Homo sapiens) + Integrin alpha-4 (Homo sapiens), sequence (P05556 whole entry, looked up): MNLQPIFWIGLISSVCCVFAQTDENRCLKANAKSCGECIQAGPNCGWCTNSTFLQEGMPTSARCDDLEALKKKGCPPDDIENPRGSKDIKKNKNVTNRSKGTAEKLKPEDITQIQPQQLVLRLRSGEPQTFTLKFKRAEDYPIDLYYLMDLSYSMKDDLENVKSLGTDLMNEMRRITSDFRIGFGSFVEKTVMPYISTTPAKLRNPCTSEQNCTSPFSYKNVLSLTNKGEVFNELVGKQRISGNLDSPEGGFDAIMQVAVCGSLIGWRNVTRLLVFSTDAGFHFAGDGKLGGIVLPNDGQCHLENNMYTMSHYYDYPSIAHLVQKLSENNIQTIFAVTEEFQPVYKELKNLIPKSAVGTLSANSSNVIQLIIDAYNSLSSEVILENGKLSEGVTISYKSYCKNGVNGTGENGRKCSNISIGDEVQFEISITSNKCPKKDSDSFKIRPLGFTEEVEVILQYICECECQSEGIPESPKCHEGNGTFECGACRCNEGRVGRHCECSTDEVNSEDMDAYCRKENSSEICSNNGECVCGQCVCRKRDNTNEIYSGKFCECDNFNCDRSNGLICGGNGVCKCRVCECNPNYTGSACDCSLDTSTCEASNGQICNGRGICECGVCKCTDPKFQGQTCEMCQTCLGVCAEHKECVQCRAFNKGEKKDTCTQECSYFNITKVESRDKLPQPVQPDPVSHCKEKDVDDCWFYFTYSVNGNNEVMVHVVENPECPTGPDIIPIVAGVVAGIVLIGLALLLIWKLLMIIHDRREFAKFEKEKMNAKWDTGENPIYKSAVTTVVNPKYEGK
Integrin beta-1 (Homo sapiens) + Integrin alpha-4 (Homo sapiens), sequence (P13612 whole entry, looked up): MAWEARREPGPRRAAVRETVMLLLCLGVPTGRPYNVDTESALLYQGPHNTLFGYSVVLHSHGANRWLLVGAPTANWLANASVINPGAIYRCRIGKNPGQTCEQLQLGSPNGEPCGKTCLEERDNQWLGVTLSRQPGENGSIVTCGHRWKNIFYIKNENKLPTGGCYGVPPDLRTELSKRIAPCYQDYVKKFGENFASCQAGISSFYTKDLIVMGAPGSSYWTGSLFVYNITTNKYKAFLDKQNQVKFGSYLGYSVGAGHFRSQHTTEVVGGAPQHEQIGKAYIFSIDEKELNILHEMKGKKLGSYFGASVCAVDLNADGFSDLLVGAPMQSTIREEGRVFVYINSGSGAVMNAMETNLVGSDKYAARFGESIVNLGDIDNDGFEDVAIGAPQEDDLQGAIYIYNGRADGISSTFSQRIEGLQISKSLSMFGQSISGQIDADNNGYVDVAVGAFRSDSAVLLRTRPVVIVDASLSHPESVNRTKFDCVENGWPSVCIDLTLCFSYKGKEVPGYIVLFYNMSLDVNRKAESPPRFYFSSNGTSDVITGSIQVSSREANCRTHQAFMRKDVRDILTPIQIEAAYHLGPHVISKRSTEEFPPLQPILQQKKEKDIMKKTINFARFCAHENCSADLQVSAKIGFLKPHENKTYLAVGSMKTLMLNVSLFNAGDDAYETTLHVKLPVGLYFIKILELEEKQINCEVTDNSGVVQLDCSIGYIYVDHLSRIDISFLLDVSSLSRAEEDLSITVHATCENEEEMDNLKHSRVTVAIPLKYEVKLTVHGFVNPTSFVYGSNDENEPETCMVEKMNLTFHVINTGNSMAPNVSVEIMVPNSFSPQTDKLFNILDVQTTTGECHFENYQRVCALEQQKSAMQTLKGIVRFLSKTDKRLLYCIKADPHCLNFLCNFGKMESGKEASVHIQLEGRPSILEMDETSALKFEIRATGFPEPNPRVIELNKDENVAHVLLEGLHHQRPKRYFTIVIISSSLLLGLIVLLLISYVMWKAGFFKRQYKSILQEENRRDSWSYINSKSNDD
AP-2 complex subunit beta (Homo sapiens), sequence (P63010 whole entry, looked up, the tested form may be a part, one chain of several): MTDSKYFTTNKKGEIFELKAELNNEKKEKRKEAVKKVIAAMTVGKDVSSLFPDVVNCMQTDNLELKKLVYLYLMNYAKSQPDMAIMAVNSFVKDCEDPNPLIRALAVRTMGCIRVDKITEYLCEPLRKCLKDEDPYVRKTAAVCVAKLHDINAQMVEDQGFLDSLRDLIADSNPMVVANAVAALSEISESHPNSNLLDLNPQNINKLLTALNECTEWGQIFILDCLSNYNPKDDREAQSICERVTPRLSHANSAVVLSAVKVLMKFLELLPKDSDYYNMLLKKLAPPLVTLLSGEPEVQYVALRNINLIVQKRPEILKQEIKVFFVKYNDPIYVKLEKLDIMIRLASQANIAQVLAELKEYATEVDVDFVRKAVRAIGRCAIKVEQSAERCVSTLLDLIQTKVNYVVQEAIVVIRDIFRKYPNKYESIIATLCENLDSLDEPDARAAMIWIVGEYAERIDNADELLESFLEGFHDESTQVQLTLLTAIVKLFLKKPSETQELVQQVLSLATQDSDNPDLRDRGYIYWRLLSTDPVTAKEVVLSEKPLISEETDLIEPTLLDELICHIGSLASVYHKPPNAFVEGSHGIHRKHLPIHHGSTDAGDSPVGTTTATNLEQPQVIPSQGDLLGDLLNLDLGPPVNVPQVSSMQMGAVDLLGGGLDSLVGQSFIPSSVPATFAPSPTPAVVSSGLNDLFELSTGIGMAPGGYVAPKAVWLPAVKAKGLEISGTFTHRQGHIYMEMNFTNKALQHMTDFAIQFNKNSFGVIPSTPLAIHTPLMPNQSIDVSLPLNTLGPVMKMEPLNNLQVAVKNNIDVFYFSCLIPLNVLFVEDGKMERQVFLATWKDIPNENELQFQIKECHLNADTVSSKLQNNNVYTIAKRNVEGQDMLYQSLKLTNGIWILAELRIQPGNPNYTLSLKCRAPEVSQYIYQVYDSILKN
Beta-2 adrenergic receptor (Homo sapiens), sequence (P07550 whole entry, looked up): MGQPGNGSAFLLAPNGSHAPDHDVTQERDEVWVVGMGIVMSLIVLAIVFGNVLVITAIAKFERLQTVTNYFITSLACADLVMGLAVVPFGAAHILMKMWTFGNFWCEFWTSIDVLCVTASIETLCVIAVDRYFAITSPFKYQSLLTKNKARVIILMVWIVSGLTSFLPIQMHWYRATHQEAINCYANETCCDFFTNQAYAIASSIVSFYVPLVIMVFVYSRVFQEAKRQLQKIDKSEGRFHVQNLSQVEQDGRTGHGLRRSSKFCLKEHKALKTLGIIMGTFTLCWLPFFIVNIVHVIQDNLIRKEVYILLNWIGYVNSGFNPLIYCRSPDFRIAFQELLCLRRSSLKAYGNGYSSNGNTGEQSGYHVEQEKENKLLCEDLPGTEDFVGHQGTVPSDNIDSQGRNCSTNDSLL
Beta-adrenergic receptor kinase 1 (Homo sapiens), sequence (P25098 whole entry, looked up): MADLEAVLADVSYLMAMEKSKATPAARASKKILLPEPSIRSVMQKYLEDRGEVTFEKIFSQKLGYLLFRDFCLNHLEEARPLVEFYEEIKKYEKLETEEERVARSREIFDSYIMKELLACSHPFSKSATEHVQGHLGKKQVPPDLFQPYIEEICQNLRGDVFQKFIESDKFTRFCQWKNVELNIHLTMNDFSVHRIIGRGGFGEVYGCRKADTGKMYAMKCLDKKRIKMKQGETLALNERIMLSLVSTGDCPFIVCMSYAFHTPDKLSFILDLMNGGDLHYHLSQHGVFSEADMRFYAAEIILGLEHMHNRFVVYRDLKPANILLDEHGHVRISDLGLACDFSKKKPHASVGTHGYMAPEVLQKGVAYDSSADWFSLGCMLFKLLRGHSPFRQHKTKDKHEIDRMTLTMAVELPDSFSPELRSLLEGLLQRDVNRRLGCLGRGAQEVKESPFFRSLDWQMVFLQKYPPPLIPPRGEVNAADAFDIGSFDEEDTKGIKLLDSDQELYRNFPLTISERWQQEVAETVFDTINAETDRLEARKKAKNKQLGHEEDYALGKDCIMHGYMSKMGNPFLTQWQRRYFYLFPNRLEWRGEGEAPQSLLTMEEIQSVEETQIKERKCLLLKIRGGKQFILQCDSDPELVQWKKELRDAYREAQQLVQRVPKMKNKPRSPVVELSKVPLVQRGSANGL

| SMILES | percent of DMSO control GFP [1] | GFP response vs DMSO [2] | percent response of DMSO control [3] | GFP response vs DMSO [4] | GFP response, % of DMSO [5] | double positive events [6] [%] | vesicle binding response [6] | inhibition [7] | superoxide response (% of plate) [8] | aptamer binding inhibition [9] | response [10] | inhibition [11] | response [12] | binding (% of control) [13] | efflux inhibition (fraction of control) [14] | inhibition [15] | differentiation response [16] |
| --- | --- | --- | --- | --- | --- | --- | --- | --- | --- | --- | --- | --- | --- | --- | --- | --- | --- |
| COc1ccc(/C=C\c2cc(OC)c(OC)cc2CC[N+](C)(C)C)cc1OC | 96.3% (inactive) | 102% (inactive) | 101% (inactive) | 122% (inactive) | 103% (inactive) | 57.8 | 216% (inactive) | -4.52% (inactive) | 108% (inactive) | -3% (inactive) | -7.25% (inactive) | -9.15% (inactive) | 0.95% (inactive) | 103% (inactive) | 0.26 (inactive) | 2% (inactive) | -0.8% (inactive) |
| O=C(O)[C@@H](O)c1ccccc1 | 102% (inactive) | 106% (inactive) | 102% (inactive) | 121% (inactive) | 120% (inactive) | 62 | 168% (inactive) | 16.8% (inactive) | 97% (inactive) | 3% (inactive) | -22.9% (inactive) | 10.1% (inactive) | -0.22% (inactive) | 106% (inactive) | -0.04 (inactive) | 3% (inactive) | -11.9% (inactive) |
| O=C(Cc1c[nH]c2ccccc12)OCCOC(=O)Cc1c[nH]c2ccccc12 | 104% (inactive) | 96.6% (inactive) | 110% (inactive) | 100% (inactive) | 101% (inactive) | 60.9 | 111% (inactive) | -3.77% (inactive) | 103% (inactive) | -1% (inactive) | -3.51% (inactive) | -12.4% (inactive) | 1.88% (inactive) | 99.6% (inactive) | -0.12 (inactive) | -4% (inactive) | -4.57% (inactive) |
| COc1ccc(NC(=O)Nc2ccc(C(C)C)cc2)cc1 | 104% (inactive) | 103% (inactive) | 101% (inactive) | 95.9% (inactive) | 88.6% (inactive) | 56.2 | 126% (inactive) | 20.4% (inactive) | 98.7% (inactive) | 7% (inactive) | 2.17% (inactive) | -5.4% (inactive) | -1.78% (inactive) | 97.3% (inactive) | 0.03 (inactive) | -11% (inactive) | 2.74% (inactive) |
| CCc1cc(=O)oc2cc3occ(-c4ccc(OC)c(F)c4)c3cc12 | 96.8% (inactive) | 116% (inactive) | 111% (inactive) | 93% (inactive) | 87.7% (inactive) | 60.2 | 260% (inactive) | 16.2% (inactive) | 88% (inactive) | -1% (inactive) | 25.5% (inactive) | 6.17% (inactive) | 0.45% (inactive) | 107% (inactive) | 0.63 (active) | 15% (inactive) | 10.6% (inactive) |
| O=C(Nc1ccc(C(=O)NC2CCCCC2)cc1)c1cccnc1 | 99.5% (inactive) | 101% (inactive) | 107% (inactive) | 119% (inactive) | 105% (inactive) | 57.6 | 232% (inactive) | -0.43% (inactive) | 113% (inactive) | 1% (inactive) | -3.04% (inactive) | -15.9% (inactive) | 1.36% (inactive) | 95.1% (inactive) | -0.17 (inactive) | 13% (inactive) | -4% (inactive) |
| CC(C)CCc1noc(CN2CCC(CCN3CCCC3=O)CC2)n1 | 98.3% (inactive) | 101% (inactive) | 105% (inactive) | 99.1% (inactive) | 102% (inactive) | 62.1 | 188% (inactive) | 23% (inactive) | 97.3% (inactive) | -3% (inactive) | -4.37% (inactive) | 32.4% (inactive) | -4.25% (inactive) | 95.1% (inactive) | -0.39 (inactive) | -3% (inactive) | -13.3% (inactive) |
